For 17 compounds, composite z-score and z-score results are on record in PubChem BioAssay.

Assay [1] has as its system PRMT1 (protein arginine N-methyltransferase 1). The assay is described as follows: PRMT1 binders on small-molecule microarrays, primary screen, biochemical, small-molecule microarray, 635 nm fluorescence (AID 1088).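 Note: binding of Prmt1 protein to compounds spotted on small-molecule microarray slides.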 Conditions: small-molecule microarray binding, higher = more signal.
A short description of assay [2]: yeast growth modulation, basal conditions, primary screen, YJM789 clinical isolate, OD600, 24 h (AID 1089).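 Note: growth of clinical yeast isolate S. cerevisiae YJM 789 seeded 1000 cells per well; test concentration not given here.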 Conditions: S. cerevisiae YJM789 growth, higher = more signal, called active from +8 up or from −8 down.
Assay [3] can be described thus: fission yeast growth modulation, primary screen, strain 972, OD600, 24 h, no modulator (AID 1090).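 Note: basal condition with compound alone and no growth modifier present; test concentration not given here.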 The settings on record: S. pombe 972 growth, higher = more signal, called active from +8 up or from −8 down.
A short description of assay [4]: S. cerevisiae growth modulation with rapamycin, primary screen, strain BY4716, OD600, 96 h (AID 1091). Note: test concentration not given here. Conditions: higher = more signal, called active from +8 up or from −8 down.
Assay [5] has as its target Torsin-1A-interacting protein 2 (Homo sapiens) (UniProt Q8NFQ8). The assay is described as follows: LULL1 binders on small-molecule microarray, primary screen, cell lysate, human LULL1 lysate, 635/667 nm fluorescence (AID 1092).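 Note: probe is lysate of COS7 cells overexpressing human LULL1; score merges per-feature 667 nm fluorescence with signal-to-noise.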 The settings on record: hLULL1 lysate binding, 635 nm fluorescence, higher = more signal.
Assay [6] is described as follows: E. coli growth modulation, two-sided OD650, primary screen, E. coli filamentation project, strain DRC41, 24 h (AID 1093).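 Note: MC1000 strain lacking acrAB efflux and sulA so SOS filamentation is blocked; test concentration not given here.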 Conditions: OD650, 24 h, higher = more signal, called active from +8 up or from −8 down.
Assay [7] is described as follows: small-molecule microarray binders of probe aLefty2, primary screen, biochemical, biotinylated probe, 635/667 nm fluorescence (AID 1094).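 Note: score merges spot fluorescence near 667 nm with spot signal-to-noise ratio.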 The settings on record: higher = more signal.
In assay [8] the test system is Noggin (protein binding on small-molecule microarray). The assay is described as follows: Noggin binders on small-molecule microarray, primary screen, biochemical, 635/667 nm fluorescence (AID 1095).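 Note: score merges 667 nm feature fluorescence with signal to noise over triplicate slides.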 Conditions: 635 nm fluorescence, higher = more signal.
The target in assay [9] is Neurogenic locus notch homolog protein 3 (Homo sapiens) (UniProt Q9UM47). As to the kind of experiment: NOTCH3 binders on small-molecule microarray, primary screen, biochemical, 635/667 nm fluorescence (AID 1096). Conditions: NOTCH3 binding, 635 nm fluorescence, higher = more signal.
Assay [10] can be described thus: small-molecule microarray binders of probe aEGFR, primary screen, biochemical, biotinylated probe, 635/667 nm fluorescence (AID 1097).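 Note: probe is a biotinylated anti-EGFR antibody binding compounds printed on slides; score combines fluorescence near 667 nm and signal to noise of each spot.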 The settings on record: higher = more signal.

The source made the active and inactive calls.

Sequence of Torsin-1A-interacting protein 2 (Homo sapiens) (Q8NFQ8 whole entry, looked up): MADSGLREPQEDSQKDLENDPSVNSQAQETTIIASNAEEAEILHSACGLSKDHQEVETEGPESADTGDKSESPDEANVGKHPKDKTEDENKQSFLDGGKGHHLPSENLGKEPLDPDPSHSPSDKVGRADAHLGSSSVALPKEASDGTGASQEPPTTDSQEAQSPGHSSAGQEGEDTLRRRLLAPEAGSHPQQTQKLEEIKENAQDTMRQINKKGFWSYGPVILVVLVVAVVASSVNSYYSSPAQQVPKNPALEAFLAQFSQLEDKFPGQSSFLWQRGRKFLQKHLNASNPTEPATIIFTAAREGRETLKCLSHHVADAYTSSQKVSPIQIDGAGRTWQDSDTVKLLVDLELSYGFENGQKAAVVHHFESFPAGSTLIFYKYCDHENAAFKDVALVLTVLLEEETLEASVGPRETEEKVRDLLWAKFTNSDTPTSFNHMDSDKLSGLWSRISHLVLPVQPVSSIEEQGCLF
Sequence of Neurogenic locus notch homolog protein 3 (Homo sapiens) (Q9UM47 whole entry, looked up): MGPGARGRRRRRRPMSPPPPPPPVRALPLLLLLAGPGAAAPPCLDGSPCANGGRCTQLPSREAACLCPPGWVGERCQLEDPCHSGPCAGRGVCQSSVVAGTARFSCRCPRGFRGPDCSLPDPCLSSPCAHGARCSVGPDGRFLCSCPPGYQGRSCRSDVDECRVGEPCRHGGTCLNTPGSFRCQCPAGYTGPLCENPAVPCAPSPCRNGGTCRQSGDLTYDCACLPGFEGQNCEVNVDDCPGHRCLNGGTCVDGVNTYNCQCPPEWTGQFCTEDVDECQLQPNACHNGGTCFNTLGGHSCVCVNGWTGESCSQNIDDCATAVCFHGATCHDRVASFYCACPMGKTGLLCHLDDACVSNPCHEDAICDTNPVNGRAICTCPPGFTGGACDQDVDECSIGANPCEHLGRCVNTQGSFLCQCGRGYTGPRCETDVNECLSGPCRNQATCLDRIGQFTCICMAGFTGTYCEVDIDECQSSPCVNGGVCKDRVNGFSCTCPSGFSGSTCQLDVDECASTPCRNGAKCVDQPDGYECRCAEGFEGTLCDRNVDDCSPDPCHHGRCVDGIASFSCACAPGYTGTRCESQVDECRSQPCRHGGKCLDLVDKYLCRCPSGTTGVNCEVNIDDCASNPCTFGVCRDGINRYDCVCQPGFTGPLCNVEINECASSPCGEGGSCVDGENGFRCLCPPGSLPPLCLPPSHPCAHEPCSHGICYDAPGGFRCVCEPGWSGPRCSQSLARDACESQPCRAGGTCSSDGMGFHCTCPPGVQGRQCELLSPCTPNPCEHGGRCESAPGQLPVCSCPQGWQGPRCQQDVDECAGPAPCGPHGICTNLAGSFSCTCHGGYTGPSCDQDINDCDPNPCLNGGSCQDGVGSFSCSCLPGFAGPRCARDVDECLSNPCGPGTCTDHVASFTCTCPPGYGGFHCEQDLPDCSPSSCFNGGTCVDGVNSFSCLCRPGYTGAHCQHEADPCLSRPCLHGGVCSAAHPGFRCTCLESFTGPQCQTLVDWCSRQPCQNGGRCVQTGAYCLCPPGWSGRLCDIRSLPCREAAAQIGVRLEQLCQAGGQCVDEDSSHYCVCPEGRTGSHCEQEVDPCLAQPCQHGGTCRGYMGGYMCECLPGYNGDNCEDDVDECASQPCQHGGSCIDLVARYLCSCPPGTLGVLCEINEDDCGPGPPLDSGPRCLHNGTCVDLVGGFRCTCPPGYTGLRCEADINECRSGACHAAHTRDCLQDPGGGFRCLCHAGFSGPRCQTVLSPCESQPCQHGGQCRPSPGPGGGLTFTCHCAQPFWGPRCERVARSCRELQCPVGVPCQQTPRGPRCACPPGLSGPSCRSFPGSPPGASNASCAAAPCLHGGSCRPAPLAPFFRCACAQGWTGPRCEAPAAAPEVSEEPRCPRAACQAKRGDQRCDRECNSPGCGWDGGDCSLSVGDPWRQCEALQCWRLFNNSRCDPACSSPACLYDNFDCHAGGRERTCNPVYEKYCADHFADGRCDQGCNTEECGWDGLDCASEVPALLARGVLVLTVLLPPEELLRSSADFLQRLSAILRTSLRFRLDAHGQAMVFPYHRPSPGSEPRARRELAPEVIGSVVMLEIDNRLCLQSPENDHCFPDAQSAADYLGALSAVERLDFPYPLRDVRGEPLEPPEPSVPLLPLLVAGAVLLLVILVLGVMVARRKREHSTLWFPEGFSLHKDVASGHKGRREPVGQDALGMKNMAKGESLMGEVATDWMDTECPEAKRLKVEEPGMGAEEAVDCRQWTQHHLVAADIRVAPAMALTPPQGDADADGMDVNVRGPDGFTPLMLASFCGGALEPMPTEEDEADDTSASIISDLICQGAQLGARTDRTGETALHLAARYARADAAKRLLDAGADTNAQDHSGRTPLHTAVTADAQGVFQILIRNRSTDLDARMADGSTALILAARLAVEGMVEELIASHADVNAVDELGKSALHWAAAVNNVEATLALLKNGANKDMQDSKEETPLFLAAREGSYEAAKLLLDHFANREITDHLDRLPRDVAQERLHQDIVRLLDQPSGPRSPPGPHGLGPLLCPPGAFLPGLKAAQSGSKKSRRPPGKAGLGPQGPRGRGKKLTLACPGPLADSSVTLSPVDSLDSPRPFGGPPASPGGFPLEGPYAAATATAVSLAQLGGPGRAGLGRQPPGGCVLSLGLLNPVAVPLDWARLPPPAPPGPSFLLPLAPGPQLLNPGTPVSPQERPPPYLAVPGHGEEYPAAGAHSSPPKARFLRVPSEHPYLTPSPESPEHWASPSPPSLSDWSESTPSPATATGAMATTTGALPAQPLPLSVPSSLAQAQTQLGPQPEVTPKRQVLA

Turning to `C=CC[C@@]1(C(=O)N2CCCCC2)N=C(c2ccc(OCCCO)cc2)O[C@@H]1c1ccccc1N=[N+]=[N-]`, the composite z-score in assay [1] stood at 1.54; in [5], 3.23; in assay [7] it was 0.286; in assay [8], 0.564; in assay [9], 1.13; in assay [10], 0.14. For the same compound, the z-score in assay [2] was -0.989 (inactive); in assay [3], -0.577 (inactive); in assay [4], 1.13 (inactive); in assay [6] it was 1.07 (inactive).
On to `O=C(O)[C@H](Cc1ccccc1)n1cc(-c2ccccc2)nn1`, for which the composite z-score was 0.112 in assay [1]; 1.03 in assay [5]; -0.0592 in assay [7]; 0.197 in assay [8]; 0.185 in assay [9]; 0.119 in [10]. Further, the z-score in assay [2] is 0.306 (inactive); in assay [3], 0.865 (inactive); in assay [4], 0.173 (inactive); in [6], -0.741 (inactive).
With `COCCOC(=O)N1C(=O)[C@@]2(c3cc(C#CC4(O)CCCCCC4)ccc31)[C@H](c1ccccc1OCCO)N1[C@H](c3ccccc3)[C@H](c3ccccc3)OC(=O)[C@H]1[C@@H]2C(=O)N1CCc2cc(OC)c(OC)cc2C1`, the composite z-score in [1] was 1.55; in assay [5], 2.96; in assay [7] it was -0.0903; in assay [8], 1.24; in assay [9], 1.05; in [10], 0.0092. Moreover, the z-score in assay [2] was 2.46 (inactive); in assay [3], 2.71 (inactive); in assay [4] it was 5.86 (inactive); in assay [6], 0.339 (inactive).
With `COc1ccc(C(=O)Nc2ccc(CN3C(=O)[C@]4(O[C@H](CC(=O)N5CCC[C@H]5CO)[C@@H]([Si](C)(C)c5ccc(OC)cc5)[C@@H]4C)c4ccccc43)cc2)cc1`, the composite z-score in assay [1] is 1.54; in assay [5], 2.57; in assay [7] it was -0.124; in assay [8], 1.35; in [9], 1.1; in [10], -0.12. Also, the z-score in [2] was -0.676 (inactive); in assay [3], 0.173 (inactive); in assay [4], -0.539 (inactive); in [6], -0.481 (inactive).
On to `CN1C(=O)C2C=CC(C(O)c3ccccc3)N(N3CCCCC3)C2C1=O` (stereo not given), for which the composite z-score in assay [1] amounted to 0.664; in assay [5] it was 3.52; in assay [7], 0.0215; in assay [8], 0.145; in assay [9] it was 0.646; in assay [10] it was 0.0713. The z-score in assay [2] was 0.201 (inactive); in assay [3] it was 0.24 (inactive); in assay [4], 0.404 (inactive); in [6], -2.05 (inactive).
As to `[N-]=[N+]=Nc1ccccc1C[C@]1(C(=O)NCc2ccccc2)N=C(c2ccc(OCCCO)cc2)O[C@H]1c1ccccc1N=[N+]=[N-]`, the composite z-score is 1.52 in [1]; 2.53 in assay [5]; 0.292 in [7]; 0.358 in [8]; 1.04 in assay [9]; -0.067 in assay [10]. In addition, the z-score in assay [2] was 0.422 (inactive); in assay [3] it was 1.63 (inactive); in assay [4] it was 4.87 (inactive); in assay [6] it was 0.362 (inactive).
Turning to `C#CCNCc1ccccc1`, the composite z-score is -0.0993 in [1]; -0.0541 in assay [5]; -0.161 in assay [7]; 0.235 in [8]; 0.527 in [9]; -0.0435 in [10]. In addition, the z-score is -0.514 (inactive) in assay [2], -0.749 (inactive) in assay [3], -0.157 (inactive) in assay [4] and -0.276 (inactive) in assay [6].
On to `C=C(CCCC)/C(=C/C[C@H](OC(C)=O)c1ccc(OCCO)cc1)c1cnc2ccccc2c1`, for which the composite z-score in assay [1] was 1.53; in [5], 1.92; in assay [7], -0.138; in [8], 1.04; in assay [9] it was 0.727; in [10], -0.0824. Also, the z-score was -1.1 (inactive) in assay [2], -1.83 (inactive) in assay [3], -0.434 (inactive) in assay [4] and 1 (inactive) in assay [6].
With `C=CC[C@]1(C(N)=O)COC(c2ccc(OCCCO)cc2)=N1`, the composite z-score in [1] is 0.322; in assay [5], 1.38; in assay [7], 0.301; in [8], 0.27; in assay [9], -0.769; in assay [10], -0.139. The z-score in assay [2] is 0.924 (inactive); in assay [3], -1.09 (inactive); in assay [4], -1.09 (inactive); in assay [6], 1.27 (inactive).
Consider `CO[C@H]1O[C@H](CO)[C@@H](OC(=O)Nc2ccc(Br)cc2)[C@@H]2OC(=O)[C@H](Cc3cccc(Br)c3)C/C=C/C[C@@H](Cc3cccc(Br)c3)C(=O)O[C@@H]12`, for which the composite z-score in [1] is 0.0859; in assay [5], 0.763; in [7], -0.112; in assay [8] it was 0.594; in assay [9], 0.911; in assay [10], -0.0828. For the same compound, the z-score in assay [2] was -0.163 (inactive); in [3], -2.81 (inactive); in [4] it was 30.3 (active); in assay [6], 1.26 (inactive).
On to `COCCOC(=O)N1C(=O)[C@@]2(c3cc(C#CC4(O)CCCCCC4)ccc31)[C@H](C(=O)Nc1nc3ccccc3s1)[C@H]1C(=O)O[C@H](c3ccccc3)[C@H](c3ccccc3)N1[C@@H]2c1ccc(OCCO)cc1`, for which the composite z-score in [1] was 1.55; in assay [5], 1.87; in assay [7], -0.0458; in assay [8] it was 1.45; in [9], 1.09; in assay [10] it was 0.0064. Also, the z-score was 2.38 (inactive) in assay [2], 1.32 (inactive) in assay [3], 4.01 (inactive) in [4] and 0.76 (inactive) in [6].
In the case of `CC(=O)n1cc(C(O)C2C=CC3C(=O)NC(=O)C3N2Nc2ccccn2)c2ccccc21` (stereo not given), the composite z-score in assay [1] was 0.553; in [5] it was 0.134; in [7], -0.0594; in assay [8] it was 0.187; in assay [9] it was 0.375; in [10], -0.0084. Also, the z-score is 0.505 (inactive) in [2], 0.777 (inactive) in assay [3], 0.171 (inactive) in assay [4] and -0.965 (inactive) in [6].
Take `CC1CC/C=C\[C@H]2OC34C=CCN(Cn5nnc6ccccc65)C(=O)[C@H]3N(CCCCCO)C(=O)[C@@H]4C2C(=O)O1` (stereo not given in full): the composite z-score in [1] was 0.547; in assay [5] it was 2.47; in [7], -0.169; in [8], -0.355; in assay [9], -0.432; in [10], -0.18. Besides, the z-score in [2] is 0.31 (inactive); in [3] it was 0.423 (inactive); in [4], -0.644 (inactive); in assay [6], 0.752 (inactive).
`C=CCNC(=O)[C@H]1[C@@H]2C(=O)O[C@@H](c3ccccc3)[C@@H](c3ccccc3)N2[C@@H](c2ccc(OCCO)cc2)[C@]12C(=O)Nc1ccc(C#CCC(C(=O)OC)C(=O)OC)cc12`: the composite z-score in [1] is 1.56; in assay [5] it was 2.74; in [7], 0.187; in assay [8], 0.608; in assay [9], 1.08; in assay [10] it was -0.004. Moreover, the z-score is 1.63 (inactive) in assay [2], 1.79 (inactive) in assay [3], 5.79 (inactive) in [4] and 0.0251 (inactive) in [6].
`CCOC(=O)C1=CC[C@@H](c2ccc(C(F)(F)F)cc2)N(S(=O)(=O)c2ccc(C)cc2)[C@H]1c1ccccc1`: the composite z-score worked out at 1.49 in [1]; 2.92 in [5]; 0.285 in [7]; 0.496 in assay [8]; 1.05 in [9]; 0.208 in assay [10]. In addition, the z-score in assay [2] is -0.641 (inactive); in assay [3] it was -0.482 (inactive); in assay [4], 0.363 (inactive); in assay [6] it was -0.617 (inactive).
For the compound `COC(=O)[C@@]1(Cc2ccc(OC)cc2)[C@H]2c3cc(C(=O)N4CCCC4)n(CCc4ccc(O)c(O)c4)c3C[C@H]2CN1C(=O)c1ccccc1`, the composite z-score in assay [1] was -0.445; in [5], 3.62; in [7], 0.491; in assay [8], -0.17; in assay [9] it was -0.122; in assay [10], 0.212. Also, the z-score was -0.087 (inactive) in assay [2], 0.208 (inactive) in [3], 0.751 (inactive) in [4] and -0.765 (inactive) in assay [6].
`COC(=O)[C@@]1(Cc2ccccc2)[C@H]2c3cc(C(=O)N(C)C)n(CCc4c[nH]c5ccc(O)cc45)c3C[C@H]2CN1C(=O)c1ccccc1`: the composite z-score in assay [1] is 0.937; in assay [5], 3.11; in assay [7] it was 0.583; in [8] it was 0.626; in [9], 0.751; in assay [10] it was -0.0234. Moreover, the z-score in [2] is -1.09 (inactive); in assay [3], 1.25 (inactive); in assay [4], 0.405 (inactive); in assay [6], 0.488 (inactive).
